The campaign covered roughly 1,200 compounds. About 480 (40%) were called active. Inconclusive results (about 29%) are left out. Calls follow the shape of the dose curve; as a rule, active = well fitted inhibition curve with a large enough effect; inconclusive = small, poorly fitted or top-dose-only effect; inactive = no such curve, though single readings can be large or run the other way. Some of the results follow.
Assay: qHTS Assay to Find Inhibitors of Chronic Active B-Cell Receptor Signaling: Hit Validation in Primary Screen; also: nearly all actives have a fitted effect of over 75% in size
Conditions: ABC-DLBCL IkB-luc/CBR ratio luminescence, 4 h; series mostly up to 46.1 µM
Method in brief: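 TMD8 ABC-DLBCL cells carrying doxycycline-inducible IkBa-green luciferase fusion and free red luciferase, 0.5% FBS, dosed 46 uM–3 nM with doxycycline for 4 h at 37C. Green/red luminescence ratio normalized to basal and 10 uM MG-132.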
Potency is read from the fitted curve at half-maximal effect.

| SMILES | Potency |
| --- | --- |
| COc1cccc(N2CCN(C(=O)c3ccc(CS(=O)c4ccccc4C)o3)CC2)c1 (centres undefined) | 5.8 µM (active) |
| Cc1cc2c(cc(C(=O)OCC(=O)NCc3cccs3)n2C(C)C)o1 | 8.2 µM (active) |
| CC(C)(C)NNC(=S)Nc1cccc(C(F)(F)F)c1 | inactive |
| CN(C)c1ccc(-c2nn3c(-c4ccccc4Cl)nnc3s2)cc1 | 2.91 µM (active) |
| CNC(=O)[C@H]1O[C@@H](n2cnc3c(NCc4cccc(I)c4)ncnc32)[C@H](O)[C@@H]1O | 1.64 µM (active) |
| COc1ccccc1NC(=O)c1c(N=Cc2c(O)ccc3ccccc23)cnn1C | 3.26 µM (active) |
| COc1ccc(/C=C/C(=O)c2cc(F)ccc2OC(=O)c2ccc(OC)c(OC)c2)cc1OC | 23.1 µM (active) |
| O=C(CSc1cc(Cl)ccc1Cl)Nc1ccc(N2CCOCC2)cc1 | inactive |
| Oc1ccc(-c2nc3cnccn3c2Nc2ccc3c(c2)OCCO3)cc1 | 23.1 µM (active) |
| N#Cc1ccc(-c2cccs2)nc1SCc1cccnc1 | 16.4 µM (active) |
| CCOC(=O)C(NCc1ccccc1)(NC(=O)c1ccccc1)C(F)(F)F (centres undefined) | inactive |
| COc1ccc(OC)c(C2C3=C(COC3=O)Nc3cc4c(cc32)OCO4)c1 (centres undefined) | 0.366 µM (active) |
| CCN(CC)c1ccc2cc(-c3nc4ccccc4n3C)c(=O)oc2c1 | 0.58 µM (active) |
| CCOc1ccc2nc(N3C(=O)CNC3=S)sc2c1 | inactive |
| Cc1ccc(/C=[N+](\[O-])c2ccc(N(C)C)cc2)c2nsnc12 | inactive |
| CCn1c(O)c(N=NC(=S)NCC2CCCO2)c2ccccc21 (centres undefined) | inactive |
| N#CC(C#N)=C(N)CSc1cccc[n+]1[O-] | inactive |
| COCCNC(=S)N/N=C(\C)c1ccccc1F | inactive |
| Cc1cccc(OCCCN2C(=O)C(=O)c3cc(C)ccc32)c1 | inactive |
| NNC(=O)c1[nH]c2ccc(Cl)cc2c1-c1ccccc1 | inactive |
| O=C(O)CCCCCCCCc1cn(Cc2ccc(C(=O)c3ccccc3)cc2)nn1 | inactive |
| CC[C@]1(O)CC2CN(CCc3c([nH]c4ccccc34)[C@@](C(=O)OC)(c3cc4c(cc3OC)N(C=O)[C@H]3[C@@](O)(C(=O)OC)[C@H](OC(C)=O)[C@]5(CC)C=CCN6CC[C@]43[C@@H]65)C2)C1 (some centres undefined) | 0.0517 µM (active) |

| SMILES | Potency |
| --- | --- |
| S=c1nc2ccccc2c2nc(-c3ccccc3)[nH]n12 | 23.1 µM (active) |
| COc1ccc(/C=N/Nc2nccnc2Cl)c(OC)c1 | 23.1 µM (active) |
| COc1ccc(/C=C(\C#N)c2c[nH]c3ccccc23)cc1 | 14.6 µM (active) |
| CCOc1ccc(OCc2ccc(C(=O)N/N=C(\C)c3ccccn3)cc2)cc1 | inactive |
| O=C(Nc1ncc(Cc2ccc(SC(F)F)cc2)s1)c1ccc(OC(F)F)cc1 | 0.651 µM (active) |
| CCOc1ccccc1N=NC1C(=O)N(C(N)=S)N=C1C (centres undefined) | inactive |
| N#CC1=C(N)Oc2cc(N)ccc2C1c1cccc(Br)c1 (centres undefined) | 4.11 µM (active) |
| O=[N+]([O-])c1cc(F)c2cccnc2c1O | inactive |
| COc1cc(C(=O)c2cocc2C(=O)c2ccc3c(c2)OCO3)cc(OC)c1OC | 14.6 µM (active) |
| COc1ccc(N(C(=O)c2ccccc2C)S(=O)(=O)c2cccs2)cc1 | 5.17 µM (active) |
| O=C1NC(=Nc2ccc(O)cc2)S/C1=C\C=C\c1ccco1 | 2.91 µM (active) |
| COc1cc(Br)cc(/C=C/c2ccc3cccc(O)c3n2)c1O | 20.6 µM (active) |
| COc1ccc(C=C2c3ccccc3C(=O)c3ccccc32)c(OC)c1 | 4.61 µM (active) |
| Cc1ccc(Cl)cc1NC(=S)N/N=C/c1cccc2ccccc12 | inactive |
| CCOc1cc(NC(=O)CCl)c(OCC)cc1NC(=O)CCl | 5.8 µM (active) |
| CCCC(=O)O[C@]1(C(=O)CO)CC[C@H]2[C@@H]3CCC4=CC(=O)CC[C@]4(C)[C@H]3[C@@H](O)C[C@@]21C | inactive |
| COc1cccc(N2CCN(C(=O)c3ccc(CS(=O)c4ccc(C)cc4)o3)CC2)c1 (centres undefined) | 6.51 µM (active) |
| O=C1N[C@H]2CC=C[C@H]2Nc2ccccc21 | inactive |
| COC(=O)c1[nH]c2c(c1C)C(=O)CC(c1ccccc1)C2 (centres undefined) | 1.3 µM (active) |
| COC(=O)c1ccc(C)c(NS(=O)(=O)c2ccc(OC)cc2)c1 | 1.84 µM (active) |
| COc1cccc(-c2nnc(Nc3nc4c(F)cccc4s3)o2)c1 | 0.326 µM (active) |
| CC1CCN(C(=O)CCCOc2cc(=O)n(C)c3ccccc23)CC1 | 23.1 µM (active) |

| SMILES | Potency |
| --- | --- |
| Cc1ccc(S(=O)(=O)N(C)C[C@@H]2Oc3ccc(NC(=O)CCC(F)(F)F)cc3CC(=O)N([C@@H](C)CO)C[C@@H]2C)cc1 | 9.2 µM (active) |
| C=CCn1c(SCc2c(C)noc2C)nc2ccccc2c1=O | 14.6 µM (active) |
| COC(=O)c1cn(C(=O)c2ccc(OC)cc2)c2ccccc12 | inactive |
| CCOC(=O)c1[nH]c(C)c(C(=O)Nc2cc(Cl)ccc2C)c1C | 7.31 µM (active) |
| COc1cc(/C=C/c2ccc3cccc(O)c3n2)c(Br)cc1O | 18.4 µM (active) |
| Cc1ccc(N=Nc2c(C)[nH]n(C(N)=S)c2=O)cc1 | inactive |
| Cc1ccc(C)c(/C=N/NC(=S)NC(C)C)c1 | inactive |
| Cc1cc(NC(=O)CSc2nc3ccccc3c(=O)n2C2CCCC2)no1 | 4.61 µM (active) |
| COc1ccc(-c2nn(-c3ccccc3)cc2C(=O)NC(=S)NNC(=O)c2ccncc2)cc1 | inactive |
| S=c1c2c(nc3nc[nH]n13)CCC2 | inactive |
| O=C(Cc1ccc(-n2c(=O)c3ccccc3n(Cc3ccccc3Cl)c2=O)cc1)NCC1CCCO1 (centres undefined) | 2.59 µM (active) |
| CCOC(=O)c1[nH]c(C)c(C(=O)OCC)c1C | 18.4 µM (active) |
| Cc1cc(=O)oc2cc(OCC3CC(c4ccccc4Cl)=NO3)ccc12 (centres undefined) | 2.59 µM (active) |
| OC(C#Cc1ccccn1)c1cccs1 (centres undefined) | inactive |
| CCOC(=O)c1c(C)[nH]c(C(=O)N/N=C/c2ccc(Br)cc2)c1C | 0.92 µM (active) |
| COc1ccc(/C=N/NC(=O)CCn2cnc(-c3ccccc3)c2-c2ccccc2)cc1OC | 16.4 µM (active) |
| CC(=NNC(=O)c1cc(C)nc2ccccc12)c1ccc(N2CCOCC2)cc1 | inactive |
| CCCOc1ccccc1C1CC(=O)Nc2cc3c(cc21)OCCO3 (centres undefined) | 7.31 µM (active) |
| COc1ccc(-c2c(-c3cc(OC)c(OC)c(OC)c3)noc2C)cn1 | 20.6 µM (active) |
| NC(=O)NC[C@@H]1CC[C@@H](Cc2ccc(-c3ccccc3)cc2)O1 | inactive |
| CCOC(=O)c1ccccc1NC(=O)Cn1c(-c2nonc2N)nc2ccccc21 | 2.31 µM (active) |
| CC(/C=C/c1ccccc1)=N\NC(=S)NC(C)C | inactive |

| SMILES | Potency |
| --- | --- |
| O=C(NC(=S)NC1CCSC1=O)c1ccccc1 (centres undefined) | inactive |
| CCN(CC)c1ccc(/C=N/NC(=S)NC)c(O)c1 | inactive |
| COc1ccc(/C(C)=N/Nc2ncc(Cl)cc2Cl)c(O)c1 | inactive |
| CCN(CC)c1ccc(-c2nn3c(-c4n[nH]c5c4CCC5)nnc3s2)cc1 | 0.651 µM (active) |
| C[C@H](Cc1ccccc1)Nc1ncnc2c1ncn2[C@@H]1O[C@H](CO)[C@@H](O)[C@H]1O | 0.184 µM (active) |
| COc1cc(-c2c(-c3cc(OC)c(OC)c(OC)c3)noc2C)ccc1F | 1.3 µM (active) |
| Cn1cccc1/C=C1\SC(=Nc2ccc(O)cc2)NC1=O | 1.03 µM (active) |
| CCNC(=S)NNc1ccccc1 | inactive |
| COc1ccccc1-c1nnc2sc(-c3ccc(N(C)C)cc3)nn12 | 1.16 µM (active) |
| Cc1cccc(OCCCC(=O)NNC(=O)c2cccc(N(C)C)c2)c1 | inactive |
| COc1ccc(/C=N/NC(=O)COc2ccccc2-c2ccccc2)cc1 | 2.59 µM (active) |
| Cc1ccc(C(=O)c2cc([N+](=O)[O-])ccc2N2CCCCC2)c(C)c1 | 1.03 µM (active) |
| CCCNc1nc(-c2ccccc2)c(C(=O)OCC)cc1C#N | 18.4 µM (active) |
| CCn1c(=O)c([N+](=O)[O-])c(Cl)c2ccccc21 | 6.51 µM (active) |
| C=CCN(CC=C)C(=S)NC(=O)c1ccc(OC)cc1 | inactive |
| Cn1c(=S)c2[nH]c(SCCN3CCCC3)nc2n(C)c1=O | inactive |
| C=CCNC(=S)N/N=C/c1ccc(C)s1 | inactive |
| O=C(N/N=C/c1ccc(Cl)cc1)c1sccc1OCc1ccc(F)cc1 | 5.17 µM (active) |
| CC1CCC(n2c(=S)[nH]c3ccccc3c2=O)CC1 (centres undefined) | inactive |
| C[C@@H]1C[C@H]2[C@@H]3C[C@H](F)C4=CC(=O)C=C[C@]4(C)[C@@]3(F)[C@@H](O)C[C@]2(C)[C@@]1(O)C(=O)CO | inactive |
| CCc1ccc2oc(=O)cc(CN3CCCCC3C)c2c1 (centres undefined) | inactive |
| CCN(CC)c1ccc(-c2nn3c(-c4ccccc4OC)nnc3s2)cc1 | 1.46 µM (active) |

| SMILES | Potency |
| --- | --- |
| Cc1cccc(OCCN2C(=O)C(=O)c3cc(C)ccc32)c1 | 23.1 µM (active) |
| Cc1cc(NC2CCCCC2)nc2ccccc12 | inactive |
| CCOc1cc(C(=O)N/N=C/C2CC=CCC2)cc(OCC)c1OCC (centres undefined) | inactive |
| O=C(COc1ccccc1-c1ccccc1)N/N=C/c1cccc2ccccc12 | 2.06 µM (active) |
| CCOc1ccc(C2=Nn3c(nnc3-c3ccccc3OC)SC2)cc1 | 0.0731 µM (active) |
| O=C(CCl)Nc1cccc(S(=O)(=O)NC2=NCCC2)c1 | 13 µM (active) |
| CCc1ccc(CCC(=O)Nc2ncc(Cc3ccccc3Cl)s2)o1 | 2.91 µM (active) |
| O=S1(=O)[C@H]2C[C@H](CO)O[C@@]2(CO)CN1Cc1ccc(-c2cccc(Cl)c2)cc1 | inactive |
| O=C(/C=C\c1ccccc1)Oc1cccc2cccnc12 | inactive |
| Cc1nc2ncccn2c1-c1csc(Nc2ccc(N(C)C)cc2)n1 | 7.31 µM (active) |
| CCN(CC(=O)Nc1cc(Cl)ccc1C)C(=O)C1CC1 | inactive |
| COc1ccc(/C=N/NC(=O)CCn2cnc(-c3ccccc3)c2-c2ccccc2)cc1 | 2.31 µM (active) |
| CCn1c2ccccc2c2cc(Nc3cc(C)nc4ncnn34)ccc21 | 16.4 µM (active) |
| O=[N+]([O-])c1cc(O)c2ncccc2c1 | inactive |
| O=C(Oc1ccc2ccc(OC(=O)N3CCOCC3)cc2c1)N1CCOCC1 | inactive |
| O=C(CSc1nnnn1-c1ccccc1)Nc1nsc(-c2ccc(Cl)cc2)n1 | inactive |
| CC(C)Sc1ccccc1C(=O)Nc1ccc2c(c1)n(C)c(=O)n2C | inactive |
| O=C(COC(=O)Cc1ccc(-c2ccccc2)cc1)NCc1ccccc1 | inactive |
| O=C(CNCc1ccccc1)Nc1ccc(Oc2ccccc2)cc1 | inactive |
| Cc1ccc(C(=O)Nc2nc(C)c(C(=O)Nc3ccc4c(c3)CCC4)s2)cc1 | 4.61 µM (active) |
| Cc1csc(NC(=S)Nc2cccc(Cl)c2)n1 | inactive |
